# In PubChem BioAssay AID1851 (National Center for Advancing Translational Sciences (NCATS), 2009):
# The whole screen tested about 16,000 compounds, of which about 5,800 (36%) were called active. Another 23% or so got no clear call; they are omitted. The list shows a part of the results. Values without a mark were called inactive. Calls follow the shape of the dose curve; as a rule, active = well fitted curve in the direction sought with a large enough effect; inconclusive = small, poorly fitted or top-dose-only effect, or effect the other way; inactive = no such curve, though single readings can be large or run the other way.
# Target: Cytochrome P450 2C19 (Homo sapiens) (UniProt P33261)
# Experiment: Cytochrome panel assay with activity outcomes
# Details: recombinant CYP, pro-luciferin dealkylation, luminescence, p450-cyp2c19; series mostly up to 57.1 µM; activity, negative = inhibition: at the top concentration
# % is scaled to controls: 0 for no effect and ±100 for the full control effect.
# Chain of Cytochrome P450 2C19 (Homo sapiens) (P33261 whole entry, looked up): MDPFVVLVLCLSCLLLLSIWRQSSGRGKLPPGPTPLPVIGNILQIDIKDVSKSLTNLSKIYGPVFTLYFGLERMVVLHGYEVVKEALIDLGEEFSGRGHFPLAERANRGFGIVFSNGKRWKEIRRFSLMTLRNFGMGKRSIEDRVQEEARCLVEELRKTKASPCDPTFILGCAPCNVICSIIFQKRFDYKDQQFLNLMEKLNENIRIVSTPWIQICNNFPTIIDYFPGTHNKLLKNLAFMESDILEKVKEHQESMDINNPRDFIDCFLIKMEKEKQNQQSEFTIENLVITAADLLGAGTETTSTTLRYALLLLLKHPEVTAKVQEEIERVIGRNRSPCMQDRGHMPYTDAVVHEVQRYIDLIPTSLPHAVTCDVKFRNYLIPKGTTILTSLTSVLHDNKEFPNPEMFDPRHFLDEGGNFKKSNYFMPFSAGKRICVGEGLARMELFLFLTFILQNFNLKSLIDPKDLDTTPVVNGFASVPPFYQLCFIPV
Compound,"activity, negative = inhibition",AC50
COc1ccc([C@@H]2CC(=O)c3c(O)cc(O)cc3O2)cc1O,,5.01 µM (active)
COC(=O)c1cccc(NC(=O)Nc2ccc(Cl)c(Cl)c2)c1,,3.98 µM (active)
CC1=NN(c2ccc(C)cc2C)C(=O)C1C(c1ccccc1)C1C(=O)N(c2ccc(C)cc2C)N=C1C (configuration not stated),,4.47 µM (active)
FC(F)(F)c1nc(N2CCCC2)ncc1-c1nnnn1-c1ccccc1,,0.631 µM (active)
Cc1cc(NC(=O)c2c(F)cccc2F)n(-c2nc3ccccc3[nH]2)n1,,11.2 µM (active)
O=S(=O)(NCc1cn2ccsc2n1)c1ccc(Oc2ccccc2)cc1,,10 µM (active)
O=c1c(-c2nnc(SCc3ccc(Cl)cc3Cl)o2)cccn1Cc1ccccc1,,1.26 µM (active)
O=C(NCC1CCC(C(=O)O)CC1)OCc1ccccc1 (configuration not stated),-23.7%,
O=C(NCCO[N+](=O)[O-])c1cccnc1,,3.98 µM (active)
CCOC(=O)Nc1ccc2c(c1)OCO2,,20 µM (active)
O=C1COc2ccccc2CN1,-13.1%,
CCCCN(Cc1ccccc1)C(=O)c1cnc2n(c1=O)CCS2,,inactive
CN(C)c1ncc2ncc(=O)n(Cc3ccc(F)cc3)c2n1,,3.16 µM (active)
CCOC(=O)CSC1=NC(=O)/C(=C\c2ccc(OC(C)=O)cc2)S1,,15.8 µM (active)
CC1=NNC(=O)C1CCC(=O)N/N=C\c1ccccc1[N+](=O)[O-] (configuration not stated),-15.1%,
Cc1ccc(S(=O)(=O)N2CCN(C(=O)c3ccccc3)C2C(C)C)cc1 (configuration not stated),,7.08 µM (active)
CCOC(=O)C(=CNc1ncccc1C)C(=O)OCC,,0.891 µM (active)
COc1ccc(-c2cc(C(F)(F)F)nc(N3CCN(C)CC3)n2)cc1OC,-25.1%,
C1=C(CN2CCOCC2)COc2c1cccc2OC[C@@H]1CNCCO1,-40.5%,
CN(C)C(=O)c1ccc(-c2nccc(NCc3ccccc3)n2)cc1,-44.6%,
Cn1c(=O)c(CCc2ccccc2)nc2cnc(Oc3ccccc3)nc21,,25.1 µM (active)
Cc1sc(NC(=O)/C=C/c2ccc(C(C)C)cc2)c(C#N)c1C,-24.8%,
COc1cccc(C2=NOC(C(=O)NCCN3CCOCC3)C2)c1 (configuration not stated),-20.2%,
Cn1nnnc1SCC(=O)Nc1ccccc1[N+](=O)[O-],-18%,

Compound,"activity, negative = inhibition",AC50
CCCCCCCC/C=C\CCCCCCCC(=O)NCc1ccc(O)c(OC)c1,-15.4%,
COC(=O)[C@@]1(Cc2ccc(OC)cc2)[C@@H]2[C@@H](CC(=O)[C@H]2CC(=O)C(=O)N(C)C)CN1C(=O)c1ccccc1,-29.2%,
c1ccc(-c2ccc(N3CC4(CCNCC4)C3)cc2)cc1,-17.5%,
Cc1cnc(CNc2cc(-c3ccccc3Cl)ncn2)cn1,-20.8%,
Cc1ccc(S(=O)(=O)NC(=O)c2cccn2C)cc1,7.77%,
CCOC(=O)C1=C(O)C(=O)N(Cc2ccccc2)C1,,15.8 µM (active)
CN(C)C(=O)c1ccc(-c2cncnc2Nc2ccccc2)cc1,-27.6%,
CN(C)c1ncnc2ccc(-c3ccccc3C#N)cc12,-19.8%,
NC([N-]/N=C/c1ccccn1)=[S]=[Fe].O=S(=O)(O)O,-35.2% [at 11.4 µM],
C/C=C\C[C@@H](C)[C@@H](O)[C@H]1C(=O)N[C@@H](CC)C(=O)N(C)CC(=O)N(C)[C@@H](CC(C)C)C(=O)N[C@@H](C(C)C)C(=O)N(C)[C@@H](CC(C)C)C(=O)N[C@@H](C)C(=O)N[C@H](C)C(=O)N(C)[C@@H](CC(C)C)C(=O)N(C)[C@@H](CC(C)C)C(=O)N(C)[C@@H](C(C)C)C(=O)N1C,-9.22%,
Nc1ncnc(N(c2ccccc2)C2CCCCC2)c1[N+](=O)[O-],-9.85%,
N#Cc1cccc(-c2cncnc2NCc2cccs2)c1,,7.94 µM (active)
Cc1cc(Oc2ccccc2)nc(NCc2ccccc2)n1,,3.16 µM (active)
CCOC(=O)c1c(C)nc2sc3c(=O)n(-c4ccc(C(C)=O)cc4)nnc3c2c1-c1ccc(Cl)cc1,-21.6%,
CO[C@]1(NC(=O)Cc2cccs2)C(=O)N2C(C(=O)O)=C(COC(N)=O)CS[C@H]21,0.361% [at 25.6 µM],
O=C(NCc1cccnc1)[C@@H]1[C@@H](C(=O)O)[C@H]2CC[C@@H]1O2,23.6% [at 11.4 µM],
Cc1ccc2nc(-c3ccccc3)cc(C(=O)NCCCn3ccnc3)c2c1,,2 µM (active)
C[N+](C)(C)CCC(=O)c1cccc2ccccc12,-12.3%,
COc1ccc(CC(=O)NC(=S)Nc2ccc(S(=O)(=O)NC(C)(C)C)cc2)cc1,,25.1 µM (active)
CCN(c1ccc(NC(=O)COC(=O)c2ccc3ccccc3n2)cc1)C(C)C,,4.47 µM (active)
O=C(NCCCN1CCN(Cc2ccccc2)CC1)C1CCN(S(=O)(=O)N2CCCC2)CC1,-10.4%,
Cc1noc(C)c1C(=O)N1CCC2(CCCN(C(=O)Nc3cccc(F)c3)C2)CC1,-29.5%,
Cc1cc(=O)[nH]c(-n2[nH]c3c(c2=O)CCCC3)n1,-22.6%,
